Source: PubChem BioAssay AID1224921 (Broad Institute, 2016)
Out of some 1,400 compounds screened, about 350 (25%) were called active. Not shown: some 2% with an inconclusive outcome. The rule behind the calls is not given here. Only a sample is shown. Entries with a potency or affinity are not part of this list.

experiment: inhibitors of Clostridioides difficile proliferation – 4-point retest, confirmation (AID 1224921); conditions: Clostridioides difficile clinical isolate growth, OD600, 24 h, hits give low values; at 30 µM unless noted;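 note: plate controls were DMSO wells for no effect and levofloxacin 16 µg/mL wells for full effect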

Max activity, inactive:
C[C@H](CO)N1C[C@H](C)[C@H](CN(C)C(=O)[C@H](C)c2ccccc2)OCc2ccccc2-c2ccccc2C1=O 12.5% [at 1.95 µM]
C[C@@H]1CN([C@H](C)CO)C(=O)c2cccc(NC(=O)Nc3ccc(C(F)(F)F)cc3)c2O[C@H]1CN(C)C(=O)Nc1ccccc1 25.7% [at 8 µM]
C[C@@H]1CN([C@@H](C)CO)C(=O)c2cccc(NC(=O)Nc3ccc(C(F)(F)F)cc3)c2O[C@H]1CN(C)C(=O)Nc1ccccc1 29.3%
C[C@@H]1CN([C@H](C)CO)C(=O)c2cccc(NC(=O)Nc3ccc(C(F)(F)F)cc3)c2O[C@@H]1CN(C)C(=O)Nc1cccc2ccccc12 40.5% [at 1.95 µM]
C[C@H](CO)N1C[C@H](C)[C@@H](CN(C)C(=O)Nc2ccccc2)Oc2c(NC(=O)Nc3ccc(C(F)(F)F)cc3)cccc2C1=O 46.6% [at 8 µM]
C[C@@H]1CN([C@@H](C)CO)C(=O)c2cccc(NC(=O)Nc3ccc(C(F)(F)F)cc3)c2O[C@H]1CN(C)C(=O)Nc1cccc2ccccc12 30.6% [at 1.95 µM]
C[C@H]1CN([C@@H](C)CO)S(=O)(=O)c2ccc(-c3ccccc3F)cc2O[C@@H]1CN(C)Cc1ccncc1 27%
C[C@H](CO)N1C[C@H](C)[C@@H](CN(C)C(=O)C2CCCCC2)Oc2ncc(-c3ccccc3F)cc2C1=O -11.4% [at 8 µM]
C[C@H]1CN([C@@H](C)CO)C(=O)Cc2cc(NS(C)(=O)=O)ccc2O[C@H]1CN(C)Cc1ccccc1 10.4%
COc1ccccc1C(=O)Nc1ccc2c(c1)OC[C@@H](C)N(CC1CC1)C[C@@H](C)[C@H](OC)CN(C)C2=O 19.1%
CO[C@@H]1CN(C)C(=O)c2ccc(NC(=O)c3nc4ccccc4s3)cc2OC[C@@H](C)N(Cc2ccncc2)C[C@H]1C 30.6%
CCCC#Cc1ccc2c(c1)O[C@H](CN(C)Cc1ccncc1)[C@H](C)CN([C@H](C)CO)S2(=O)=O 6.31%
C[C@@H]1CN([C@H](C)CO)C(=O)c2cccc(NC(=O)Nc3ccc4c(c3)OCO4)c2O[C@H]1CN(C)S(=O)(=O)c1ccc(Cl)cc1 -12.1% [at 8 µM]
CC(C)CC#Cc1ccc2c(c1)O[C@@H](CN(C)Cc1cccnc1)[C@H](C)CN([C@@H](C)CO)S2(=O)=O 42%
COc1ccccc1C#Cc1ccc2c(c1)O[C@H](CN(C)Cc1ccncc1)[C@@H](C)CN([C@@H](C)CO)S2(=O)=O 48.6%
